From PubChem BioAssay come the findings set out here.

SMILES strings stand for the structures. Unmarked numbers belong to inactive results. For some assays here: Entries with a potency or affinity are not part of this list. The source made the active and inactive calls. Unless noted, how the calls were made is not given here.

Assay [1] is described as follows: antimalarial activity against Dd2 strain (AID 2302;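 active means growth inhibition above 50% at the single 2 µM test dose, taken to imply half-maximal potency below 2 µM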;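 further: 0% = DMSO untreated growth and 100% = chloroquine plus artemisinin killed control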). Conditions: P. falciparum Dd2 in RBCs, LDH growth readout, 72 h; at 2 µM; stronger effect = higher value.
Assay [2] in a line: human hepatoma cell viability loss – ATP luminescence, cytotoxicity control for P. falciparum antimalarial project, primary screen (AID 2303;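 active means inhibition above 50%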;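 further: 0% = DMSO wells and 100% = digitonin-killed cells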). The note with it: HepG2 viability, 24-48 h, at 10 µM, stronger effect = higher value.
In assay [3] the target is L-lactate dehydrogenase (Plasmodium falciparum (isolate CDC / Honduras)) (UniProt Q27743). Briefly: PfLDH activity inhibition – cell lysate, 3D7 strain, counter-screen for P. falciparum growth inhibition project (AID 2304).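 Further: 0% = vehicle and 100% = reference inhibitor.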 Conditions: P. falciparum 3D7 crude extract, LDH APAD/NBT absorbance; at 2 µM; stronger effect = higher value. On the technique in general: The purpose of a counterscreen is to sort out artefacts and off-target activity.
L-lactate dehydrogenase (Plasmodium falciparum (isolate CDC / Honduras)), sequence (Q27743 whole entry, looked up): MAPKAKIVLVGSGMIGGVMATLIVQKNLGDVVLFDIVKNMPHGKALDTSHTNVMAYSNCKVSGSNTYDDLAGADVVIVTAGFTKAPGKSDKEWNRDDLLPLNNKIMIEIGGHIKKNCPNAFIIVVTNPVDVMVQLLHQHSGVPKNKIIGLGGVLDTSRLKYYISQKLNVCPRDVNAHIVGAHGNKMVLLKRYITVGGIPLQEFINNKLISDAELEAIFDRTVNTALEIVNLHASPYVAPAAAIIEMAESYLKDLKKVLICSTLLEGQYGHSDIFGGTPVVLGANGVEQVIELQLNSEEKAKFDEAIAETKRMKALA

A short description of assay [4]: inhibition of 3D7 malaria parasite growth – strain 3D7 (AID 2306).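 Further: 0% = DMSO wells and 100% = chloroquine plus artemisinin control wells.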 The note with it: P. falciparum 3D7 erythrocytic growth, LDH absorbance, 72 h; at 2 µM; stronger effect = higher value.
For assay [5], the target named is Calcium-dependent protein kinase 1 (Plasmodium falciparum (isolate 3D7)) (UniProt P62344). Briefly: PfCDPK1 kinase inhibitors, biochemical, TCAMS library (AID 1159585; cut-off not given, nearly all actives have IC50 up to about 0.98 µM;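 further: inhibitors leave more ATP so luminescence rises with inhibition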). Conditions: recombinant PfCDPK1, Kinase-Glo ATP depletion luminescence. (Kinase-Glo reads ATP consumption through a luciferase reaction.)
Calcium-dependent protein kinase 1 (Plasmodium falciparum (isolate 3D7)), sequence (P62344 whole entry, looked up): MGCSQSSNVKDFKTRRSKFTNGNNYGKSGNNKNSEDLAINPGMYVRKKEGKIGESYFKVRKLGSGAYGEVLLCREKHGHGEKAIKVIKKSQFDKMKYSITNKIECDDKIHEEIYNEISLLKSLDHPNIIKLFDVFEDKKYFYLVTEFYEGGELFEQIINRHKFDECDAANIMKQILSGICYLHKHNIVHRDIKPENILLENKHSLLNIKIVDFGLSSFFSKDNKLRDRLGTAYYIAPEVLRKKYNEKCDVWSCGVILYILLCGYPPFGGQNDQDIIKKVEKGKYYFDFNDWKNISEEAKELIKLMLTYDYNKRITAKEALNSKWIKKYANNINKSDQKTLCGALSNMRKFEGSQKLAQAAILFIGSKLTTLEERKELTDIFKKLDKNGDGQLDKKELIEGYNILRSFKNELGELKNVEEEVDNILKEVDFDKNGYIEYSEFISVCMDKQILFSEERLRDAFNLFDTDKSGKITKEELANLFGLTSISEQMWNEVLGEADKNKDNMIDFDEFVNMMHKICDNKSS
For assay [6], the target named is Plasmodium falciparum protein kinase 6 (PK6, PF3D7_1337100) (UniProt Q8IDW1). Briefly: PfPK6 kinase inhibitors, biochemical, TCAMS library (AID 1159586). Conditions: recombinant PfPK6, Kinase-Glo ATP depletion luminescence.
Plasmodium falciparum protein kinase 6 (PK6, PF3D7_1337100), sequence (Q8IDW1 1-305): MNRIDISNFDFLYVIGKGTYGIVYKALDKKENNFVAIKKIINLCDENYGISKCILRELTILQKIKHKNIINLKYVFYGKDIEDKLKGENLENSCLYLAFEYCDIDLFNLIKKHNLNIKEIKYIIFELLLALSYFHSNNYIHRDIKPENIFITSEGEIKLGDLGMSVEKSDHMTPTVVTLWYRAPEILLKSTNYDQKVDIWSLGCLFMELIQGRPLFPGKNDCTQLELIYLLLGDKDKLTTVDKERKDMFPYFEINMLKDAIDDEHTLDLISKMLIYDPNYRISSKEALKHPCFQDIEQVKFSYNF
The target of assay [7] is Protein kinase 7 (PK7), Plasmodium falciparum 3D7 (PF3D7_0213400) (UniProt Q7YTF7). Briefly: inhibition of Plasmodium PK7 catalytic activity – biochemical, TCAMS antimalarial set, Kinase-Glo luminescence (AID 1159587). The note with it: recombinant PfPK7, Kinase-Glo ATP depletion luminescence.
Protein kinase 7 (PK7), Plasmodium falciparum 3D7 (PF3D7_0213400), sequence (Q7YTF7 1-343): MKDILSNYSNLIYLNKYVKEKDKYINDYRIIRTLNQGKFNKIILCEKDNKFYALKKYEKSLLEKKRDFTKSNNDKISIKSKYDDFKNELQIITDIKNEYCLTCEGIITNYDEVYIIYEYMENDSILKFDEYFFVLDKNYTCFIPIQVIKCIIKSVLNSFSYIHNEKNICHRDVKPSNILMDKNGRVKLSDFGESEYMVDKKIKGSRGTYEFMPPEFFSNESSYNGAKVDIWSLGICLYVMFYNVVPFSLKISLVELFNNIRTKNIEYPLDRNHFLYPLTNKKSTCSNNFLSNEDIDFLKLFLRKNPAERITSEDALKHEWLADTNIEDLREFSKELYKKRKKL
Assay [8] concerns the target Calcium-dependent protein kinase 4 (Plasmodium falciparum (isolate 3D7)) (UniProt Q8IBS5). Briefly: PfCDPK4 kinase inhibitors, biochemical, TCAMS library (AID 1159588; cut-off not given, nearly all actives have IC50 up to about 0.91 µM). Conditions: recombinant PfCDPK4, Kinase-Glo ATP depletion luminescence.

Calcium-dependent protein kinase 4 (Plasmodium falciparum (isolate 3D7)), sequence (Q8IBS5 whole entry, looked up): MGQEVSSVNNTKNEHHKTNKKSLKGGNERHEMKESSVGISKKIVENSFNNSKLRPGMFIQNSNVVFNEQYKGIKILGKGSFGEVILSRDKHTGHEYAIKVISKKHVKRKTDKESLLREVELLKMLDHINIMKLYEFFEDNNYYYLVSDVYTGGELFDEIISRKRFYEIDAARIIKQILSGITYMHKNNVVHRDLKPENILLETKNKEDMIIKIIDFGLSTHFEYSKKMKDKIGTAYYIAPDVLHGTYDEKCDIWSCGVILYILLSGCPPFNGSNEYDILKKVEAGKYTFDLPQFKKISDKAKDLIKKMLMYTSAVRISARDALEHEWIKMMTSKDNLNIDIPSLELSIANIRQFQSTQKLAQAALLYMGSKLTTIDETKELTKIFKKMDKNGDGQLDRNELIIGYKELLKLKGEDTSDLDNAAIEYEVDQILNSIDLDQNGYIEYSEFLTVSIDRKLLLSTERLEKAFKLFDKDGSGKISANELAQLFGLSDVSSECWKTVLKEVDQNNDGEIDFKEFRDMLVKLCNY

`CC[C@@H]([C@@H](Cc1cc2ccccc2s1)C(=O)N[C@@H](CCCCNC(=O)OCc1ccccc1)C(=O)Nc1ccccn1)N(O)C=O`: the growth inhibition was 70% (active) in assay [1] and 96% (active) in assay [4]. The results for the inhibition in assay [2] and in assay [3] were 36% and 6%, respectively. Moreover, the outcome in assay [5], in assay [6], in assay [7] and in assay [8] was inactive.

Consider `C(=C(c1cccs1)c1cccs1)c1ccc(CNC2CCN(Cc3ccccc3)CC2)cc1`, for which the growth inhibition in assay [1] was 21%; in assay [4], 98% (active). The figures for the inhibition in assay [2] and in assay [3] were 40% and 4%, respectively. In addition, the result in assay [5], in assay [6], in assay [7] and in assay [8] was inactive.

For `O=C(Nc1ccc(C(F)(F)F)cc1)c1cccc(S(=O)(=O)NC2CCN(Cc3ccccc3)C2)c1` (configuration not stated), the growth inhibition was -2% in assay [1] and 88% (active) in assay [4]. For the same compound, the inhibition (commonly the change of the read-out against control, counted positive when it falls) in assay [2] was 39%; in assay [3], -5%. The outcome in assay [5], in assay [6], in assay [7] and in assay [8] was inactive.

Regarding `Cc1cccc(-c2nc(Nc3ccncc3)c3cc(N(C)C)ccc3n2)n1`, the figures for the growth inhibition in assay [1] and in assay [4] were 63% (active) and 98% (active), respectively. The inhibition was 5% in assay [2] and -2% in assay [3]. Further, the result in assay [5], in assay [6], in assay [7] and in assay [8] was inactive.

With `O=C(NCCCCN1CCC(c2cccc3ccccc23)CC1)c1ccc(-c2ccc(C(F)(F)F)cn2)cc1`, the figures for the growth inhibition in assay [1] and in assay [4] were 36% and 91% (active), respectively. Besides, the values for the inhibition in assay [2] and in assay [3] were 31% and 0%, respectively. Moreover, the result in assay [5], in assay [6], in assay [7] and in assay [8] was inactive.

`CC(C)NCC(O)COc1ccc(Cc2ccc(OCC(O)CNC(C)C)cc2)cc1` (configuration not stated): the results for the growth inhibition in assay [1] and in assay [4] were 18% and 100% (active), respectively. Besides, the inhibition is -8% in assay [2] and -5% in assay [3]. Also, the outcome in assay [5], in assay [6], in assay [7] and in assay [8] was inactive.

Take `CN(C)C(CNC(=O)c1cc(-c2ccncc2)c(-c2ccc(NC(=O)Nc3ccccc3)cc2)o1)c1ccccc1` (configuration not stated): the growth inhibition is 96% (active) in assay [1] and 101% (active) in assay [4]. Further, the inhibition in assay [2] was 19%; in assay [3] it was 4%. For the same compound, the outcome in assay [5], in assay [6], in assay [7] and in assay [8] was inactive.

With `COc1ccc2nccc([C@@H](O)CN3CCC(NCc4cc5cccc(OC)c5o4)CC3)c2c1`, the growth inhibition is 81% (active) in assay [1] and 99% (active) in assay [4]. In addition, the inhibition in assay [2] is 10%; in assay [3], -8%. Moreover, the result in assay [5], in assay [6], in assay [7] and in assay [8] was inactive.

Regarding `O=C(NCCCCN1CCC(c2ccc3c(c2OCCCO)CCCC3)CC1)c1ccc(-c2ccc(C(F)(F)F)cc2)cc1`, the growth inhibition is 53% (active) in assay [1] and 83% (active) in assay [4]. Further, the inhibition in assay [2] is 98% (active); in assay [3], 1%. Besides, the result in assay [5], in assay [6], in assay [7] and in assay [8] was inactive.

With `CC(C)c1ccc(NC(=O)Nc2ccc(Cn3ncc(N4CCCNCC4)c(Cl)c3=O)cc2)cc1`, the growth inhibition in assay [1] was 27%; in assay [4] it was 85% (active). Moreover, the inhibition in assay [2] was 11%; in assay [3] it was 2%. Further, the outcome in assay [5], in assay [6], in assay [7] and in assay [8] was inactive.

As to `COc1ccc(NS(=O)(=O)c2ccc(C(=O)Nc3ccc(C(F)(F)F)cc3)cc2)cc1N1CCN(CC2CC2)CC1`, the growth inhibition in assay [1] was -5%; in assay [4] it was 92% (active). Also, the values for the inhibition in assay [2] and in assay [3] were 15% and 1%, respectively. The outcome in assay [5], in assay [6], in assay [7] and in assay [8] was inactive.

As for `O=c1ccc2ccc(F)c3c2n1CC3CN1CCC(NCc2ccc(-c3cccc(Cl)c3)nc2)CC1` (configuration not stated), the growth inhibition in assay [1] is 33%; in assay [4] it was 96% (active). The results for the inhibition in assay [2] and in assay [3] were 16% and 3%, respectively. For the same compound, the outcome in assay [5], in assay [6], in assay [7] and in assay [8] was inactive.

As for `Cc1[nH]c(C)c(-c2ccc(-c3ccc(OCC(F)(F)F)cc3)nc2)c(=O)c1Cl`, the growth inhibition in assay [1] is 96% (active); in assay [4], 94% (active). Besides, the inhibition in assay [2] is 3%; in assay [3], 4%. Further, the outcome in assay [5], in assay [6], in assay [7] and in assay [8] was inactive.

Consider `O=C(Nc1cccc(-c2cc(-c3c(Cl)cccc3Cl)no2)c1)c1cnc2ccccc2c1`, for which the growth inhibition was 34% in assay [1] and 87% (active) in assay [4]. Further, the inhibition is -6% in assay [2] and -3% in assay [3]. The result in assay [5], in assay [6], in assay [7] and in assay [8] was inactive.

Consider `CC[C@H](C)[C@@H](C(=O)N1CCOCC1)N1CC[C@H](NS(=O)(=O)CC(C)(C)c2ccc(Cl)cc2)C1=O`, for which the growth inhibition in assay [1] is 95% (active); in assay [4] it was 101% (active). The inhibition in assay [2] was -1%; in assay [3] it was 1%. Further, the outcome in assay [5], in assay [6], in assay [7] and in assay [8] was inactive.

For the compound `CCCn1c(Sc2ccc(C#N)c([N+](=O)[O-])c2)nnc1-c1ccc(OC)cc1`, the growth inhibition in assay [1] was 95% (active); in assay [4], 94% (active). Further, the figures for the inhibition in assay [2] and in assay [3] were -6% and -2%, respectively. Moreover, the result in assay [5], in assay [6], in assay [7] and in assay [8] was inactive.

`O=C(/C=C/c1ccc(Cl)c(Cl)c1)NCCCCCN1CCN(C(=O)Nc2ccc(C(F)(F)F)cc2)CC1`: the growth inhibition in assay [1] is -1%; in assay [4], 99% (active). The inhibition in assay [2] was 26%; in assay [3] it was -5%. Further, the result in assay [5], in assay [6], in assay [7] and in assay [8] was inactive.

Turning to `COc1ccccc1NC(=O)Nc1cccc(-c2cccc(-c3nc4ccc(C(F)(F)F)cc4[nH]3)c2)c1`, the growth inhibition was 97% (active) in assay [1] and 101% (active) in assay [4]. Also, the inhibition in assay [2] was 21%; in assay [3], 5%. Moreover, the result in assay [5], in assay [6], in assay [7] and in assay [8] was inactive.

As to `N=c1sc2ccccc2n1CC(O)c1ccc(Cl)c(Cl)c1` (configuration not stated), the growth inhibition is 74% (active) in assay [1] and 99% (active) in assay [4]. Moreover, the inhibition was 4% in assay [2] and -2% in assay [3]. Moreover, the result in assay [5], in assay [6], in assay [7] and in assay [8] was inactive.
